In PubChem BioAssay AID720550 (National Center for Advancing Translational Sciences (NCATS), 2013) one finds Potency data, which are given here for 19 molecules.

Results filed as inconclusive are left out. Where a call stands in place of a potency, no number is given. Calls of active or inactive are those of the source. Calls come from the whole dose curve; as a rule, active = well fitted curve in the direction sought with a large enough effect; inconclusive = small, poorly fitted or top-dose-only effect, or another doubt; inactive = no such curve, though single readings can be large or run the other way.

The experiment can be described thus: qHTS for Inhibitors of Bloom's syndrome helicase (BLM): Thiazole Orange DNA Binding Counterscreen for SAR. The note with it: fluorescence; Potency: Thiazole orange DNA displacement; series mostly up to 57.1 µM. Put shortly: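 Compounds pintool-added to 50 nM unlabeled DNA with 100 nM thiazole orange; fluorescence (ex 480/em 530 nm) read after 15 min at room temperature. Dye displacement flags nonspecific DNA binders; inactivity is the desired outcome.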
For `O=C(Nc1ccc2ccccc2c1)Nc1nnc(-c2ccccc2Cl)s1`, the Potency result is “inactive”. `S=C(Nc1ccc(Cl)c(Cl)c1)Nc1nnc(-c2ccncc2)o1`: the Potency result was “inactive”. For the molecule `O=C(Nc1ccc2ccccc2c1)Nc1nnc(-c2cccnc2)s1`, the Potency entry is “inactive”. Regarding `CC(C)(C)NC(=O)Nc1nnc(-c2ccncc2)s1`, the Potency result is “inactive”.

As for `N#Cc1cc(NC(=O)Nc2cccc(-c3ccncc3)n2)ccc1Cl`, the Potency entry is “inactive”. Take `O=C(Nc1ccc(Cl)c(C(F)(F)F)c1)Nc1nnc(-c2cccnc2)s1`: the Potency entry is “inactive”. Consider `O=C(Cc1ccc2ccccc2c1)Nc1nnc(-c2ccncc2)s1`, for which the Potency entry was “inactive”. The result for `O=C(Nc1ccc(-c2nc3ccccc3[nH]2)cc1)Nc1ccc2c(c1)CCCO2` reads “inactive”. `O=C(Nc1ccc(Cl)c(Cl)c1)Nc1nnc(Br)s1`: the Potency entry was “inactive”. For `O=C(Nc1ccc(F)c(F)c1)Nc1nnc(-c2ccncc2)s1`, the Potency result was “inactive”. Consider `COc1ccc(OC)c(-c2nnc(NC(=O)Nc3ccc4ccccc4c3)s2)c1`, for which the Potency result is “inactive”. The result for `COc1ccc(NC(=O)Nc2ccc(-c3nc4ccccc4[nH]3)cc2)cc1OC` reads “inactive”; that for `Cc1cc(NC(=O)Nc2cccc(-c3ccncc3)n2)ccc1Cl`, “inactive”; that for `O=C(Nc1ccc(N2CCOCC2)c(F)c1)Nc1nnc(-c2ccncc2)s1`, “inactive”.

Regarding `Cc1cc(NC(=O)Nc2nnc(C3CCCCC3)s2)ccc1Br`, the Potency result was “inactive”.

Consider `O=C(Nc1ccc(F)c(C(F)(F)F)c1)Nc1nnc(C2CCCCC2)s1`, for which the Potency entry is “inactive”. Take `O=C(Nc1ccc(Cl)c(Cl)c1)Nc1nc(-c2ccncc2)cs1`: the Potency result was “inactive”. `N#Cc1ccc(NC(=O)Nc2nnc(-c3ccncc3)s2)c(Cl)c1`: the Potency result was “inactive”. Take `Cc1cc(NC(=O)Nc2nnc(-c3ccncc3)s2)ccc1F`: the Potency entry is “inactive”.
